Screens: PubChem BioAssay, National Center for Advancing Translational Sciences (NCATS)
A selection: hits, their analogues and other compounds. The true share with any hit is near 2.8%.
HEK293 viab – GF-AFC viability counterscreen for inhibitors of alpha-synuclein gene (SNCA) expression; HEK-293-SNCA-luc viability, GF-AFC fluorescence, 24 h; Potency, µM (highest dose often 57.1 µM), usual class: cytotoxic; actives 0.12% (n = 150,000); note: nearly all actives have a fitted effect of over 30% in size
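HEK-293-SNCA-luc cells (1500/well) plated 24 h, then exposed 24 h to a dilution series; GF-AFC added 30 min at 37C, fluorescence 405/540 nm; normalised to medium-only and DMSO wells, Hill fit.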
SNCA expr inhib – Primary qHTS assay for inhibitors of alpha-synuclein gene (SNCA) expression | HEK-293 SNCA-luciferase knock-in, luminescence, 24 h | Potency, µM (series often up to 57.2 µM), hits mostly inhibitors | actives 0.17% (n = 140,000) | AID 1671194, 2021; note: nearly all actives have a fitted effect of over 45% in size
KDM5B inh – Primary screen for KDM5B Histone Demethylases FDH-coupled qHTS | KDM5B demethylase, FDH-coupled NADH fluorescence (FDH is formaldehyde dehydrogenase) | Potency, µM (titrated, usually from 57.7 µM), most hits filed as inhibitors | actives 2.6% (n = 220,000); note: nearly all actives have a fitted effect of over 70% in size
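KDM5BΔAP (200 nM final) in 50 mM HEPES pH 7.5, 0.01% Tween-20 was preincubated 10 min at RT with compound over a concentration range. Substrate mix (H3K4me3 12.5 µM, α-KG 25 µM, Fe²⁺, ascorbate, NAD⁺, FDH) was added, and NADH fluorescence change over 30 min gave dose-response curves.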
IP6K1 inh – Primary qHTS assay for small molecule inhibitors of Inositol hexaphosphate kinase 1 (IP6K1) | Inositol hexakisphosphate kinase 1 (Homo sapiens), Q92551 | IP6K1 kinase, ADP-Glo luminescence, 2 h; active compounds read low | activity change, % (series mostly up to about 58 µM) | actives 0.81% (n = 140,000) | AID 1645851, 2021; in the data active = activity change below about -25%
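ADP-Glo luminescence measures ADP made by human IP6K1 during a 2 h RT reaction with ATP/IP6 (mix at 1.3 mM/130 uM); top library doses 57.5 and 19.1 uM final.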
Large screens that a line does not name were inactive; ! = a repeat was not active. Unless noted, calls come from the whole dose curve; as a rule, active = well fitted curve in the direction sought with a large enough effect; inconclusive = small, poorly fitted or top-dose-only effect, or another doubt; inactive = no such curve, though single readings can be large; an effect the other way counts as inactive or inconclusive.

Cc1ccc(-n2ncc(C(=O)NCc3cccs3)c2C2CCN(C(=O)OC(C)(C)C)CC2)cc1C	HEK293 viab inconclusive, SNCA expr inhib inconclusive
Fc1ccc(CN2CCCC3(CCN(c4cnccn4)C3)C2)cc1F (configuration not stated)	KDM5B inh 28µM
COc1cccc(-c2cc3c(=O)n(CCNC(=O)c4c(F)cccc4F)ccn3n2)c1	KDM5B inh inconclusive
O=C1COc2ccc(-c3ccccc3)nc2CN1	none
N#Cc1cccc(CN2Cc3[nH]cnc3C[C@H]2C(=O)NCc2ccco2)c1	KDM5B inh 32µM
CNC(=O)c1c(F)cccc1Nc1nc(Nc2cc3c(cc2OC)CCN3C(=O)CN(C)C)nc2[nH]ccc12	SNCA expr inhib 14µM (no result: KDM5B inh)
CC(C)CN1CCC[C@H]1c1nc(-c2ccnc(NS(C)(=O)=O)c2)no1	SNCA expr inhib inconclusive, KDM5B inh 35.5µM
O=C(Nc1cc2ccc(O)cc2oc1=O)c1ccc(F)cc1	SNCA expr inhib 2µM
O=C(Nc1cccc2[nH]ccc12)C(=O)N1CCCC1	none (no result: HEK293 viab, SNCA expr inhib, IP6K1 inh)
O=C(NCCCO)c1ccc2c(c1)C1(CCN(CC3CC3)C1)CN2Cc1ccccc1 (configuration not stated)	KDM5B inh 35µM
COc1ccccc1NC(=O)Cn1c(C)ccc(NC(=O)Nc2ccc(C)cc2)c1=O	KDM5B inh 18µM
O=C(Nc1ccc2oc(-c3ccccc3)nc2c1)C1CCN(c2cnn(Cc3ccccc3)c(=O)c2)C1 (configuration not stated)	KDM5B inh 18µM
COCCN1Cc2nc(-c3ccc(OC)c(F)c3)ccc2OCC1=O	KDM5B inh 40µM
O=c1n(-c2cccc(Cl)c2)nc2n1CCN(Cc1ccccc1)C2	KDM5B inh 89µM
COCc1c(C(=O)N[C@@H]2CN(c3ncccn3)C[C@H]2CN(C)C)noc1C	KDM5B inh 28µM
Cc1ccc(-c2nnc([C@H]3CCN(c4ncccn4)C3)o2)cc1	KDM5B inh 40µM
Cc1c(-c2ccccc2)[nH]c2c(CNC(=O)CCn3cnnn3)cc(Cl)cc12	KDM5B inh 25µM
Cc1cccc(NC(=O)C(C#N)=C2CCCC2)c1	none (no result: HEK293 viab, SNCA expr inhib, IP6K1 inh)
Cc1cc2c(-c3ccccc3F)nc(-c3c(C)noc3C)cc2[nH]1	KDM5B inh 35µM
c1ccc(CCCc2noc(-c3ccc(NCc4ccccn4)nc3)n2)cc1	KDM5B inh inconclusive
CN(C)c1ncc2c(n1)C(C)(C(=O)Nc1ccccc1)CCC2 (configuration not stated)	KDM5B inh 35µM
Cc1cc(CNC(=O)c2cc(-c3ccc(CO)cc3)cc3c2OCCN3C)no1	KDM5B inh 32µM
CSc1cccc(NC(=O)Cn2ccn3nc4c(c3c2=O)CCCC4)c1	none
c1coc(-c2nc3nccc(-c4ccc5c(c4)OCCCO5)n3n2)c1	SNCA expr inhib inconclusive, KDM5B inh 28.2µM
Cc1cc(C)cc(CCCCCCCCCCCC(=O)O)c1	none (no result: HEK293 viab, SNCA expr inhib, IP6K1 inh)
CCC(=O)N1Cc2ccccc2CC2(CCCCN2CC)C1 (configuration not stated)	KDM5B inh 100µM
O=C(c1ccc2c(c1)ncn2CCO)N1CCCn2nc(CO)cc2C1	none
CCN(CC)C(=O)N1CCOC(c2ccc3cc(OC)ccc3c2)C1 (configuration not stated)	none
CN1CCC2(C1)CN(Cc1ccccc1)c1ccc(C(=O)NCCOc3ccccc3)cc12 (configuration not stated)	KDM5B inh 28µM
Cc1ccc(C(=O)COc2cccn3c(=O)c(-c4cc(C)n(-c5ccccc5)n4)c(C)nc23)cc1	KDM5B inh inconclusive
Nc1cccn2nc(C3CCC3)nc12	KDM5B inh 18µM
COc1ccc(NC(=O)c2ccc3c(c2)C2(CCCN(C)C2)CN3Cc2cccnc2)cc1 (configuration not stated)	none
Cc1cccc(CNC(=O)c2cc3c(N4CCSCC4)nc(C)cn3n2)c1	KDM5B inh inconclusive
CC(C)(C)c1coc2cc3oc(=O)c4ccccc4c3cc12	none (no result: HEK293 viab, SNCA expr inhib, IP6K1 inh)
COc1ccc(-c2nc3c(c(=O)[nH]2)CCN(S(=O)(=O)c2cccs2)C3)cc1	KDM5B inh 20µM
COc1ccc(Cc2nc3nccc(-c4ccccc4)n3n2)cc1	none
O=C(Nc1nc2ccc(F)cc2s1)c1nc(S(=O)(=O)Cc2ccccc2)ncc1Cl	HEK293 viab 32µM, SNCA expr inhib inconclusive, KDM5B inh inconclusive, IP6K1 inh -40
CC(C)CCNC(=O)c1ccc(-c2nnc3ccc(NC(=O)C4CCC4)cn23)cc1	KDM5B inh inconclusive
CCCSc1nc2c(c(=O)[nH]c(=O)n2C)n1CC(O)COc1ccccc1C (configuration not stated)	none (no result: HEK293 viab, SNCA expr inhib, IP6K1 inh)
c1cncc(-c2cc3c(cn2)CN(Cc2ccncc2)CCN3)c1	KDM5B inh inconclusive
O=C(NCCn1ccn2nc(-c3ccc(F)cc3)cc2c1=O)c1ccc(F)cc1	KDM5B inh inconclusive
Cc1ccc(-c2nc(-c3cccs3)c(-c3cccs3)[nH]2)cc1	KDM5B inh inconclusive
C/C(=N/Nc1ccc(S(N)(=O)=O)cc1[N+](=O)[O-])c1ccccc1Br	none (no result: HEK293 viab, SNCA expr inhib, IP6K1 inh)
Cc1cn2nc(C(=O)NCc3ccc(F)cc3F)cc2c(N(C)Cc2ccccc2)n1	none
Cc1ccc(NC(=O)Nc2cccn3nc(C)nc23)cc1	none
Cc1cccc(CNC(=O)c2ccc(-c3nnc4ccc(NC(=O)C5CCC5)cn34)cc2)c1	SNCA expr inhib inconclusive, KDM5B inh 28µM
C[C@@H](O)[C@H](Nc1ncnc2sc3c(c12)CCCC3)C(=O)O	none (no result: HEK293 viab, SNCA expr inhib, IP6K1 inh)
Cc1ccc(CNC(=O)c2ccc(-c3nnc4ccc(NC(=O)C5CCC5)cn34)cc2)cc1	KDM5B inh inconclusive
N#Cc1cccnc1N1CCC(NC(=O)c2ccc3cccc(F)c3n2)CC1	KDM5B inh 28.2µM
Cc1ccc(NC(=O)C2CC(=O)N(c3n[nH]c4cccc(F)c34)C2)cc1 (configuration not stated)	KDM5B inh 20µM
NC1CCCCN(Cc2cc(-c3ccccc3OC(F)(F)F)no2)C1 (configuration not stated)	none
Cc1ccc(OCC(=O)NCC2CCN(c3cnn(C)c(=O)c3)C2)cc1 (configuration not stated)	none
CN1CCC2(C1)CN(CC1CC1)c1ccc(C(=O)NCc3cccs3)cc12 (configuration not stated)	KDM5B inh inconclusive
O=C(COc1ccccc1)N1CCC(N2CC3CC(C2)[C@H]2CCCC(=O)N2C3)CC1 (some centres not stated)	KDM5B inh 22µM
CC(C)c1nc(-c2ccc(C(=O)N[C@@H]3COCC[C@@H]3OCC3CC3)cc2)no1	none
Cc1cc(C)c(CNC(=O)c2nc(-c3cccc(O)c3)cc3[nH]ccc23)c(=O)[nH]1	HEK293 viab inconclusive, KDM5B inh 31.6µM
CCCN1C(C(=O)c2ccccc2)=C(OC(=O)COc2ccc(C)cc2)c2ccccc2S1(=O)=O	HEK293 viab inconclusive, SNCA expr inhib inconclusive, KDM5B inh inconclusive
NC(=O)NO	SNCA expr inhib 1.4µM! (no result: KDM5B inh)
COc1ccc(-c2ccc3c(n2)CN(Cc2ccccc2)C(=O)CO3)cc1F	KDM5B inh 20µM
CCC(=O)Nc1ccc(-c2csc(Nc3ccc(OC)cc3)n2)cc1	none (no result: HEK293 viab, SNCA expr inhib, IP6K1 inh)
COc1ccc(CNC(=O)c2ccc3ccccc3c2)cc1	none (no result: HEK293 viab, SNCA expr inhib, IP6K1 inh)
CN(C)CCNC(=O)c1ccc2c(c1)C1(CCN(CC3CC3)C1)CN2Cc1ccccc1 (configuration not stated)	SNCA expr inhib inconclusive, KDM5B inh 35µM
